High-throughput results as filed in PubChem.
A selection: hits, their analogues and other compounds. The true share with any hit is near 18%.
DT40 TDP1 no CPT – qHTS for Inhibitors of human tyrosyl-DNA phosphodiesterase 1 (TDP1): qHTS in cells in absence of CPT; DT40 Tdp1-/- hTDP1 cells, no CPT, ATP luminescence, 48 h; 420,000 compounds, 15% hits; AID 686978, 2013; Potency, µM (highest dose often 46.2 µM), without a hit: at the top dose activity change, negative = growth inhibition, actives largely listed as inhibitors; further: potency means the concentration at half of the fitted maximal effect; nearly all actives have a fitted effect of over 55% in size
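Chicken DT40 Tdp1-/- cells complemented with human TDP1, screened without camptothecin (DMSO vehicle only), 400 cells/well. Compounds pin-transferred, cells incubated at 37 °C for at least 48 hr. Growth read as ATP-dependent luminescence (CellTiter-Glo, 30 min at RT).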
IL1B secr inh – qHTS for Inhibitors of Inflammasome Signaling: IL-1-beta AlphaLISA Primary Screen; THP-1 LPS/ATP IL-1B secretion, AlphaLISA, 16 h; active compounds read low; activity change, % at 57.5 µM; 360,000 compounds, 4.7% hits; in the data active means activity change below about -50%; inconclusive means mostly about -30% to -49%
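Secreted IL-1B measured by AlphaLISA bead assay after 16 h compound exposure of THP-1 cells; compounds (final up to 57.5 uM) added 1 h before LPS (250 ng/mL) and ATP (1.25 mM) stimulation; lower signal means less secretion.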
TDP1 inh – qHTS Assay for Inhibitors of Tyrosyl-DNA Phosphodiesterase (TDP1); Tyrosyl-DNA phosphodiesterase 1 (Homo sapiens), Q9NUW8; recombinant TDP1, AlphaScreen DNA substrate cleavage; Potency, µM (series often up to 130 µM), inactives show at the highest dose activity change, negative = inhibition, actives largely listed as inhibitors; 350,000 compounds, 0.28% hits; AID 485290, 2010; further: potency means the concentration at half of the fitted maximal effect; nearly all actives have a fitted effect of over 40% in size
Target sequence (Q9NUW8 whole entry, looked up): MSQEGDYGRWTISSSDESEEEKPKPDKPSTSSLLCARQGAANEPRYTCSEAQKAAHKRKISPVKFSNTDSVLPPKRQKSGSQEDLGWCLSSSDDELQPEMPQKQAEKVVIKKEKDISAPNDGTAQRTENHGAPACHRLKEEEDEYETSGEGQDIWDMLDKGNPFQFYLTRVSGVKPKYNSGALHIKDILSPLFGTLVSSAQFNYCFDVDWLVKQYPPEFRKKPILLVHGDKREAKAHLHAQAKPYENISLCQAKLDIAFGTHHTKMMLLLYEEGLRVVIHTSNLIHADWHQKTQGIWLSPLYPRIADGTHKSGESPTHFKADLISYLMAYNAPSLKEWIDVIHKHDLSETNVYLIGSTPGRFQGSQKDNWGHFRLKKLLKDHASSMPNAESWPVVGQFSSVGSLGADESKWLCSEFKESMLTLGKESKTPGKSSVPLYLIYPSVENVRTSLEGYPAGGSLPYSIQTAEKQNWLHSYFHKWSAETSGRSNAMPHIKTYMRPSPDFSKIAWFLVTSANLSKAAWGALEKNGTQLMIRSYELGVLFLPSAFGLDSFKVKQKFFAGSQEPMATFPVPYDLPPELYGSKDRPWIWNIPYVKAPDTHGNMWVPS
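E. coli-derived human Tdp1, 1 nM final. Cpd preinc 15 min RT; substrate 15 nM final, 5 min RT; AS bead mix 10 ug/ml final, 10 min RT. Signal loss = tyrosine-FITC cleavage. No-enzyme wells = max signal.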
CtBP-E1A blk – qHTS Assay for Inhibitors of the CtBP/E1A Interaction | CtBP / adenovirus E1A interaction (AlphaScreen) | 340,000 compounds, 0.49% hits | activity change, % (concentration not given with the values) | AlphaScreen GST-E1A/His-CtBP binding, 1536-well; active compounds read low; in the data active means activity change below about -65%; inconclusive means mostly about -30% to -63%
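AlphaScreen with 125 nM GST-E1A and 125 nM His-CtBP (5X stocks) in Tris pH 8.0, 300 mM NaCl, BSA, Tween 20, TCEP. Compounds preincubated 2 h at 37 deg C, then glutathione donor/nickel acceptor beads added for 1 h at 37 deg C in dark.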
DT40 TDP1 CPT – qHTS for Inhibitors of human tyrosyl-DNA phosphodiesterase 1 (TDP1): qHTS in cells in presence of CPT. chicken DT40 Tdp1-/-;hTDP1 cells + 20 nM CPT, ATP luminescence, 48 h. Potency, µM (top dose mostly 46.2 µM), inactives show top-dose activity change, negative = growth inhibition, most hits filed as inhibitors. 420,000 compounds, 12% hits. AID 686979, 2013; further: potency means the concentration at half of the fitted maximal effect; nearly all actives have a fitted effect of over 55% in size
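Chicken DT40 Tdp1-/- cells complemented with human TDP1, 400 cells/well, exposed to compounds plus 20 nM camptothecin for at least 48 h at 37 C; viability read as ATP content by CellTiter-Glo luminescence.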
Six1-Eya2 blk – qHTS Assay for Inhibitors of the Six1/Eya2 Interaction; Homeobox protein SIX1 (Homo sapiens) + Protein phosphatase EYA2 (Homo sapiens), …; AlphaScreen GST-Six1/His-Eya2 binding, biochemical; active compounds read low; activity change, % (no concentration beside the values); 360,000 compounds, 0.56% hits; in the data active means activity change below about -65%; inconclusive means mostly about -30% to -63%
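AlphaScreen luminescence read after one hour at 37 °C in darkness. Pin-transferred compounds met GST-Six1 and His-Eya2 protein (5X stock 250 nM/500 nM) plus glutathione donor and Ni-chelate acceptor beads (5X, 50 ug/mL).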
The depositor's hits bear a star; u = inconclusive; x = no result given. Unless noted, the call rests on the fitted dose curve; in most records, active means well fitted curve in the direction sought with a large enough effect; inconclusive means small, poorly fitted or top-dose-only effect, or another doubt; inactive means no such curve, though single readings can be large; an effect the other way counts as inactive or inconclusive. On the % scale 0 is the no-effect control and ±100 the full control effect.

SMILES | DT40 TDP1 no CPT | IL1B secr inh | TDP1 inh | CtBP-E1A blk | DT40 TDP1 CPT | Six1-Eya2 blk
Cc1cc[n+](CC(=O)c2ccc(NC(=O)c3ccccc3)cc2)cc1 | u | -10 | 6% | -1 | u | -1
N#Cc1ccc(CN2CCN(C(=O)c3cc(C4CC4)nn3-c3ccccc3)CC2)cc1 | 21µM* | -3 | 2% | x | 23µM* | 28
CCCCCCCCCCCCCCCC(=O)OCC1OC(n2ccc(N)nc2=O)C(O)C1O (stereo not drawn) | 0.65µM* | 0 | x | 4 | 0.52µM* | 6
O=C(Oc1ccc(Br)cc1C(=O)/C=C/c1ccccc1F)c1ccco1 | 16µM* | -98* | x | 0 | 21µM* | -13
CC(=O)NC(c1ccc(Cl)cc1)c1ccc2cccnc2c1O (stereo not drawn) | 2.6µM* | 83 | x | x | 4.1µM* | u
Cc1ccc(C(=O)CNc2ccccc2C)cc1 | -9% | -28 | 5% | 6 | 1% | 5
CN(CC(=O)Nc1cccc(F)c1)C(=O)c1ccc2c(c1)CC(c1ccccc1)OC2=O (stereo not drawn) | 5.2µM* | -13 | -4% | -21 | 8.2µM* | -5
CCCc1c2c(cc3c(=O)cc(C(=O)OCC)oc13)CCCC2 | u | -3 | x | x | u | 0
Cc1cc(=O)n2[nH]c(-c3ccc(F)cc3)cc2n1 | 13µM* | -5 | -2% | -2 | u | -1
CCOC(=O)c1cc(-c2ccc(F)cc2)n(CCC(=O)Nc2nc3ccc(OC)cc3s2)c1C | 16µM* | x | 9% | x | 18µM* | x
Nc1c(C(=O)O)sc2nc3c(cc12)CCCC3 | -11% | 55 | x | x | 3% | 10
O=C(NCCc1ccccc1)c1c2c(nc3ccccc13)C(=O)N(C1CCCCC1)C2 | 18µM* | x | 5% | x | 12µM* | x
N#Cc1c(-c2ccccc2)cc(-c2ccccc2)nc1SCC(=O)Nc1ccc(Cl)cc1 | -20% | x | x | x | -2% | x
O=C(C1CCCCC1)N1C[C@@H](O)[C@H](n2cc(-c3ccc(F)cc3)nn2)C[C@@H]1c1ccccc1 | 15µM* | -8 | x | 2 | u | -5
CCOC(=O)c1ccc(N2C(=O)c3n[nH]c(-c4cccs4)c3C2c2cccc(F)c2)cc1 (stereo not drawn) | 18µM* | x | -2% | x | u | x
c1ccc(-c2noc(-c3ccc4ccccc4c3)n2)nc1 | 23µM* | 15 | 4% | -8 | u | 2
O=C(c1ccc([N+](=O)[O-])s1)N1CCN(c2cccc(Cl)c2)CC1 | 21µM* | -58* | 6% | 14 | 21µM* | -12
O=[n+]1c2c(n([O-])c3cc(F)c(F)cc31)CCCC2 | u | 9 | -5% | -9 | -9% | -21
CC(C)NC(=O)N(C)C[C@H]1OCCCC[C@H](C)Oc2ccc(NS(=O)(=O)c3ccccc3)cc2C(=O)N([C@H](C)CO)C[C@H]1C | 4% | 7 | x | -17 | -1% | 8
CC(=O)Nc1ccc(S(=O)(=O)Nc2ccc3[nH]c(=O)[nH]c3c2)cc1 | -3% | -2 | 0% | 0 | 4% | 10
O=C(NCCCO)/C(=C/c1ccc(-c2cccc([N+](=O)[O-])c2)o1)NC(=O)c1ccccc1 | -25% | -17 | 6% | 3 | 0% | -5
Cc1ccc(-n2ncc3c(=O)n(CC(=O)N4CCCc5ccccc54)cnc32)cc1C | 16µM* | -24 | 4% | -2 | u | -7
